Among the data in PubChem BioAssay (NCATS) are outcome, Potency and caspase-3 activation values, retold here.

“And” between values parts separate entries of the source, which are not always exact repeats. Equal values may be shown once. Unmarked numbers belong to inactive results. Records with an inconclusive call do not appear. The source made the active and inactive calls. Unless noted, calls follow the shape of the dose curve; as a rule, active = well fitted curve in the direction sought with a large enough effect; inconclusive = small, poorly fitted or top-dose-only effect, or another doubt; inactive = no such curve, though single readings can be large; an effect the other way counts as inactive or inconclusive.

In test [1] the target is 3',5'-cyclic-AMP phosphodiesterase 4B (Homo sapiens) (UniProt Q07343). Kind of test: qHTS Assay for Inhibitors of PDE-IV (AID 607; active = well fitted activation curve with a large enough effect in the main read-out, with a control signal flat, not every such curve was filed as active; also: % of control where 0% means no effect). The method in brief:
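Live HEK293 cells with a modified cyclic nucleotide-gated (CNG) channel report intracellular cAMP via membrane-potential dye fluorescence (ex 535/em 590 nm). Endogenous PDE-IV was targeted. Compounds were tested at up to 22.9 uM final; RO 20-1724 100 uM served as control.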
For orientation: qHTS replaces the single test concentration by a dilution series.

Test [2] is described as follows: Confirmation and Secondary Assay for Modulators of Hemoglobin Beta Chain Splicing at IVS2 654 locus (AID 910).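 Also: HeLa cells stably carrying EGFP split by mutant beta-globin IVS2-654 intron.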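 Also: potency is read from the fitted curve at half-maximal effect; potency of activators that raise GFP signal by restoring correct splicing.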 The method in brief:
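HeLa cells stably expressing EGFP interrupted by β-globin IVS2-654 intron, seeded overnight in Opti-MEM/2% FCS, then treated 2 days at 37 °C. Restored splicing read as total peak GFP intensity per well by laser scanning cytometry (488 nm excitation, 500–520 nm emission); 500 nM antisense PNA as control.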

Test [3] is described as follows: Cellular Toxicity (caspase-3) HepG2 (AID 654).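 Also: cells exposed to compound for 16 hours before reading; 0% = DMSO alone and 100% = caspase signal from 100 µM tamoxifen.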 The method in brief:
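Caspase 3/7 activation is measured as a luminescence increase (aminoluciferin substrate) after 16 h compound exposure of human hepatocarcinoma HepG2 cells. AC50 values are Hill fits, scaled between DMSO baseline and 100 uM tamoxifen stimulation.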

Test [4] in a line: Cellular Toxicity (caspase-3) Jurkat (AID 655).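 Also: cells exposed to compound for 16 h at 37 °C before reading.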 The method in brief:
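Caspase 3/7 activation is scored as increased luminescence in Jurkat cells cultured with compound for 16 hours in complete medium. AC50 values come from Hill fits of qHTS concentration-response data normalized to DMSO and 100 uM tamoxifen controls.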

The nature of test [5]: Cellular Toxicity (caspase-3) HUV-EC-C (AID 656). The method in brief:
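Read-out: luminescence proportional to caspase 3/7 activity, measured 20 min after adding Caspase-Glo 3/7 reagent. Cells (HUV-EC-C) had received compound for 16 hr at 37°C. Increases relative to DMSO and 100 uM tamoxifen gave concentration-response AC50 values.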

Test [6] in a line: Cellular Toxicity (caspase-3) SHSY5Y (AID 657). The method in brief: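 Cells plated and incubated 5 h at 37 °C, dosed over a concentration range, incubated 16 h, then given Caspase-Glo 3/7 reagent for 1 h at room temperature before luminescence reading. Staurosporine (10 uM) defined full stimulation.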
The nature of test [7]: Cellular Toxicity (caspase-3) BJ (AID 658).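 Also: 0% = DMSO basal and 100% = 10 µM staurosporine.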 The note with it: Potency: caspase-3 activation. An outline of the steps:
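qHTS, BJ fibroblasts, 1000 cells/well; 5 hr preincubation, 16 hr compound, 37 °C; Caspase-Glo 3/7 reagent, 1 hr RT; luminescence. DMSO = 0%, 10 uM staurosporine = 100%. Hill-equation AC50.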

A short description of test [8]: Cellular Toxicity (caspase-3) MRC-5 (AID 659).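 Also: 0% = DMSO basal and 100% = 10 µM staurosporine.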 An outline of the steps:
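MRC-5 fibroblasts, 1500/well; 16 h cpd, 37 °C; Caspase-Glo 3/7, 1 h RT; lumi read. Norm: DMSO = 0%, 10 uM staurosporine = 100%. Hill-fit AC50 from qHTS conc-response.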

Test [9] can be described thus: Cellular Toxicity (caspase-3) Mesangial (AID 660).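 Also: cells exposed to compound for 16 h before the caspase read.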 The method in brief:
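Caspase 3/7 activation measured by Caspase-Glo 3/7 luminescence (20 min, room temperature) following 16 h exposure of mesangial cells (1000/well); AC50 from Hill-equation fit, normalized to DMSO and 100 uM tamoxifen.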

A short description of test [10]: Cellular Toxicity (caspase-3) SK-N-SH (AID 661).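 Also: 0% = DMSO basal and 100% = 10 µM staurosporine.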 The note with it: SK-N-SH caspase-3 activation, qHTS; caspase-3 activation: at 91.7 µM (top of the series), DMSO as zero, staurosporine as full. An outline of the steps: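 Caspase 3/7 activation was read by luminogenic substrate cleavage after 16 hour treatment of SK-N-SH cells. Signal was scaled between DMSO and 10 uM staurosporine, and concentration-response data were fitted with the Hill equation for AC50.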

The nature of test [11]: Cellular Toxicity (caspase-3) H-4-II-E (AID 663).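 Also: cells exposed to compound for 16 hr before readout.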 An outline of the steps:
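H-4-II-E rat hepatoma, 1500 cells/well, 5 hr settle at 37 °C; compound 16 hr, 37 °C, complete medium; Caspase-Glo 3/7, 20 min RT; luminescence. DMSO = 0%, 100 uM tamoxifen = 100%; Hill-equation AC50.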

Test [12] is described as follows: Cellular Toxicity (caspase-3) Hek293 (AID 664).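 Also: cells exposed to compound for 16 h at 37 °C before readout.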 The note with it: HEK293 caspase-3 activation, DMSO = 0%, 100 µM tamoxifen = 100%; at 92.2 µM (top of the series). An outline of the steps: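 Concentration-response qHTS: caspase 3/7 activation measured by luminescent aminoluciferin substrate cleavage after 16 h compound exposure of Hek 293 cells. AC50 from Hill equation, with DMSO as basal and 100 uM tamoxifen as 100%.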

Test [13] is described as follows: Cellular Toxicity (caspase-3) N2a (AID 665).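 Also: compound exposure lasted 16 h at 37 °C before readout.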 The method in brief: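 Caspase-3/7 activation measured as luminescence from Caspase-Glo reagent (1 h, room temperature) after 16 h compound exposure of mouse N2a cells. AC50 values from Hill-equation concentration-response, scaled between DMSO and 10 uM staurosporine.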
The nature of test [14]: Cellular Toxicity (caspase-3) NIH 3T3 (AID 666).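 Also: caspase signal read after 16 h compound exposure.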 The method in brief: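 Caspase-Glo 3/7 luminescence reported caspase activation in 1000 NIH 3T3 cells/well after 16 h compound exposure at 37 C. DMSO set basal and 100 uM tamoxifen set 100% stimulation; concentration-response modeled with the Hill equation for AC50.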
Test [15] can be described thus: Cellular Toxicity (caspase-3) Renal Proximal Tubule (AID 667).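 Also: cells exposed to compound for 16 hours at 37 °C before detection; 0% = DMSO basal and 100% = 10 µM staurosporine.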 The method in brief:
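In qHTS format, rat primary proximal tubule cells seeded at 1000 per well are exposed to compounds for 16 hours at 37 °C. An increase in Caspase-Glo 3/7 luminescence indicates caspase activation.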

In test [16] the target is Cytochrome P450 2D6 (Homo sapiens) (UniProt P10635). As to the kind of experiment: qHTS Assay for Inhibitors and Substrates of Cytochrome P450 2D6 (AID 891). Also: potency is read from the fitted curve at half-maximal effect; nearly all actives have a fitted effect of over 60% in size. The method in brief:
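Luminescent read-out of luciferin formed by 5 nM human CYP2D6 demethylating 30 uM Luciferin-ME EGE (Km level) over 60 min at room temperature after NADPH regeneration addition. Data normalized to full inhibition by 1.43 uM quinidine.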

Test [17] concerns the target Guanine nucleotide-binding protein G(i) subunit alpha-1 (Homo sapiens) (UniProt P63096). Kind of test: qHTS Assay for Inhibitors of RGS12 GoLoco Motif Activity (Green Fluorophore) (AID 879).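 Also: 0% = labeled peptide with Gαi1 and full inhibition = labeled peptide alone without protein; negative values mean loss of peptide binding seen as reduced polarization.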 The method in brief: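 A drop in FITC polarization marked displacement of the FITC-tagged RGS12 GoLoco peptide (10 nM) from Gαi1 (50 nM). Compounds were incubated 10 min at room temperature in Tris pH 7.5 buffer containing 150 mM NaCl, 0.1 mM GDP and 0.05% NP40; unlabeled peptide titration served as control.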

3',5'-cyclic-AMP phosphodiesterase 4B (Homo sapiens), sequence (Q07343 whole entry, looked up): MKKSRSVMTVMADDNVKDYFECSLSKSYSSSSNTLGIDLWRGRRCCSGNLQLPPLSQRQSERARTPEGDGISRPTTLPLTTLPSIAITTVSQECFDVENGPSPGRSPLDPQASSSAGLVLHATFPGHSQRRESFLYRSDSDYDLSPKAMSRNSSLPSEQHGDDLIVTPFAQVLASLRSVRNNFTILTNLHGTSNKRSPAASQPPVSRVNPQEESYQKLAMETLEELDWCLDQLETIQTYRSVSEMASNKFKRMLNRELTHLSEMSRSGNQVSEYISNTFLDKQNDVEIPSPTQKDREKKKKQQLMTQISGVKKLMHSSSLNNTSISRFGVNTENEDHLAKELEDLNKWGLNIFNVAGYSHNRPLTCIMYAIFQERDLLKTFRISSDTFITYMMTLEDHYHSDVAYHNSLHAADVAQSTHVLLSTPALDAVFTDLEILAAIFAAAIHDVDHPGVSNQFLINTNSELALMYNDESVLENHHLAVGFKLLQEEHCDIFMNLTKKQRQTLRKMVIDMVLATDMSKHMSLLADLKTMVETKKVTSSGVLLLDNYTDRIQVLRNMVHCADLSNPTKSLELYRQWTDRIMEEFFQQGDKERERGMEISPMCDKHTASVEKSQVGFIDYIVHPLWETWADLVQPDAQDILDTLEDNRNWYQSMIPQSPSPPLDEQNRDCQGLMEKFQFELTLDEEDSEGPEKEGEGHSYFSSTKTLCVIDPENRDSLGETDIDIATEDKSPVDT
Cytochrome P450 2D6 (Homo sapiens), sequence (P10635 whole entry, looked up): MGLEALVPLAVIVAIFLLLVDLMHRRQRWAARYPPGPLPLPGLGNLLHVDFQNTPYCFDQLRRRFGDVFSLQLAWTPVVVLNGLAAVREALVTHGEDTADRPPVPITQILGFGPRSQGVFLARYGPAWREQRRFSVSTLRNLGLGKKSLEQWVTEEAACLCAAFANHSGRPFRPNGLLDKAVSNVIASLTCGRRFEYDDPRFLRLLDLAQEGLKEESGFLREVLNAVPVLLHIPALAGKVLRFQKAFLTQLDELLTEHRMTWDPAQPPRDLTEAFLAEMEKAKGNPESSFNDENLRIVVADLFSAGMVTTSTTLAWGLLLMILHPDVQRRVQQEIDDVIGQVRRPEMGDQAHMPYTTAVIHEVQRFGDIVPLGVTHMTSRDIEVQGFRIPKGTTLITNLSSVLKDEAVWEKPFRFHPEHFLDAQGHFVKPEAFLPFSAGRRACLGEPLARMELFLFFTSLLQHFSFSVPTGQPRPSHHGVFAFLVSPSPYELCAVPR
Guanine nucleotide-binding protein G(i) subunit alpha-1 (Homo sapiens), sequence (P63096 whole entry, looked up): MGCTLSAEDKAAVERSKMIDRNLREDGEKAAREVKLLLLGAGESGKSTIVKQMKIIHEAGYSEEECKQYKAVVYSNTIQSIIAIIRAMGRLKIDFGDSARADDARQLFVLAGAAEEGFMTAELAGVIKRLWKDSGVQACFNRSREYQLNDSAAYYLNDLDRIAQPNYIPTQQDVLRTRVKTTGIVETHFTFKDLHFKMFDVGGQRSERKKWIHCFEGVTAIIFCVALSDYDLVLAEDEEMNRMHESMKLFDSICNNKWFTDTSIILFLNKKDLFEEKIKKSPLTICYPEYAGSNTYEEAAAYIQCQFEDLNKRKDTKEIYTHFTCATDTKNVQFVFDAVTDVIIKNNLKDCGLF

For the compound `CC(=O)N=c1sc(S(N)(=O)=O)nn1C`, the compound was called inactive in test [1]. In test [2], the Potency entry is “inactive”.

Consider `O.O.O.O.O.O.O.O=S(=O)([O-])[O-].[Co+2]`, for which the result in [3], in [5], in test [8], in test [9], in test [11] and in [13] was inactive. Moreover, the compound was classed as inactive in test [14] and in [15]. Besides, the Potency entry in test [4], in test [6], in [7] and in test [10] was “inactive” throughout. For the same compound, in [12], the caspase-3 activation was -1.13%.

Take `CCSc1ccc2c(c1)N(CCCN1CCN(C)CC1)c1ccccc1S2`: the compound was called inactive in [1]. Also, the Potency in test [16] was 2.51 µM (active).

Turning to `CC1(C)S[C@@H]2[C@H](NC(=O)C3(N)CCCCC3)C(=O)N2[C@H]1C(=O)O`, the compound was classed as inactive in [1].

For the compound `CN1C(=O)OC(C)(C)C1=O`, in test [1], the outcome was inactive.

In the case of `CCCCO`, the outcome in test [3], in [5], in test [8], in test [9], in [11] and in test [13] was inactive. The compound was classed as inactive in [14] and in test [15]. In addition, the Potency entry in test [4], in test [6], in test [7] and in test [10] was “inactive” throughout. The caspase-3 activation in [12] is 0.832% and 0.952%.

As to `OB(O)O`, the compound was called inactive in test [3], in test [5], in test [8], in test [9], in test [11] and in [13]. In addition, the compound was called inactive in test [14] and in test [15]. Moreover, the Potency result in test [4], in [6], in [7] and in [10] was “inactive” throughout. Further, the caspase-3 activation in [12] is -1.81%.

`Nc1ccc(N=Nc2ccccc2)c(N)n1`: the result in test [1], in [3], in test [5], in test [8], in [9] and in [11] was inactive. Besides, the outcome in test [13] and in [15] was inactive. Besides, the Potency result in test [4], in test [6], in test [7] and in [10] was “inactive” throughout. For the same compound, the caspase-3 activation in [12] is -7.28%. Further, the Potency in test [2] was 15.8 µM (active).

Take `Cc1cc(C)c(NC(=O)C[C@H](CC(=O)O)c2cccc3ccccc23)c(C(=O)N2CCC3(CCCC3)CC2)c1`: the compound was called inactive in [1] and in [17].

As for `ClC(Cl)Cl`, the call in test [3], in [5], in test [8], in test [9], in test [11] and in [13] was inactive. Further, the outcome in test [14] and in test [15] was inactive. Also, the Potency entry in [4], in [6], in test [7] and in [10] was “inactive” in each case. Also, in test [12], the caspase-3 activation was 0.0594%.

Consider `O=C1NCCN1c1ncc([N+](=O)[O-])s1`, for which the outcome in test [1] was inactive.

Consider `O=P(O)(O)OP(=O)(O)O`, for which the result in test [1] was inactive.

Take `OC[C@H]1O[C@@H]2O[C@H]3[C@H](O)[C@@H](O)[C@@H](O[C@H]4[C@H](O)[C@@H](O)[C@@H](O[C@H]5[C@H](O)[C@@H](O)[C@@H](O[C@H]6[C@H](O)[C@@H](O)[C@@H](O[C@H]7[C@H](O)[C@@H](O)[C@@H](O[C@H]1[C@H](O)[C@H]2O)O[C@@H]7CO)O[C@@H]6CO)O[C@@H]5CO)O[C@@H]4CO)O[C@@H]3CO`: the result in [3], in test [5], in [8], in [9], in [11] and in test [13] was inactive. Moreover, the outcome in test [14] and in [15] was inactive. Further, the Potency entry in [4], in [6], in test [7] and in test [10] was “inactive” in each case. Further, the caspase-3 activation in [12] was 0.542%.
